Results: PubChem BioAssay
Active and inactive are the calls of the source. Unless noted, the rule behind the calls is not given here.

Columns and labels:
[1] = HepG2 liver cancer cell viability effects, profiling panel, resazurin fluorescence, 24 h, PK04 Diversity Set (AID 1172); conditions: higher = more signal
[2] = basal S. cerevisiae growth modulation, no modifier, primary screen, OD600, strain BY4716, 24 h, basal condition (AID 1173); conditions: OD600, 24 h, higher = more signal, called active from +8 up or from −8 down
[3] = MM1S myeloma cell viability, profiling panel, resazurin fluorescence, basal, 24 h, PK04 Diversity Set (AID 1174); conditions: higher = more signal, called active from +8 up or from −8 down;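 note: MM1S multiple myeloma cell line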
[4] = target: Dihydroorotate dehydrogenase (quinone), mitochondrial (Plasmodium falciparum (isolate 3D7)) (UniProt Q08210); assay: PfDHODH enzyme inhibitors, primary screen, biochemical, C-terminal His tag, absorbance 600 nm (AID 1175); conditions: DCIP absorbance 600 nm, higher = more signal, called active from +8 up or from −8 down;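 note: recombinant parasite enzyme with a five histidine tag at its C terminus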
[5] = P. aeruginosa biofilm formation inhibitors, primary screen, strain PAO1, LB-PBS medium, absorbance 600 nm (AID 1176); conditions: P. aeruginosa PAO1 growth/biofilm, A600, 12 h; higher = more signal
[6] = S. cerevisiae RM11-1a growth modifiers, primary screen, strain RM11-1a, OD600, basal, 24 h (AID 1177); conditions: OD600, 24 h, higher = more signal, called active from +8 up or from −8 down;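 note: cultures grown under basal conditions with no added stressor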
[7] = E. coli acrAB mutant growth effects, primary screen, E. coli filamentation inducers, strain DRC39, OD650, 24 h (AID 1178); conditions: higher = more signal, called active from +8 up or from −8 down;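 note: growth measured as culture turbidity by optical density at 650 nm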
[8] = E. coli acrAB mutant growth effects, primary screen, E. coli filamentation inducers, strain DRC39, OD650, 48 h (AID 1179);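 note: screen aims at cell division blockers that make cells filament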; conditions: E. coli DRC39 delta-acrAB growth, higher = more signal, called active from +8 up or from −8 down
[9] = RPMI8226 myeloma cell viability, profiling panel, resazurin fluorescence, basal, 24 h, PK04 Diversity Set (AID 1180); conditions: higher = more signal;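 note: RPMI8826 multiple myeloma cell line at 5000 cells per well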
[10] = target: E3 ubiquitin-protein ligase XIAP (Homo sapiens) (UniProt P98170); assay: XIAP binders, primary screen, biophysical, small-molecule microarray, fluorescence 635 nm (AID 1181); conditions: small-molecule microarray binding, higher = more signal;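 note: score merges 667 nm emission and signal to noise over triplicate slides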
[11] = tested on: XIP peptide (Xip251-270) binding; assay: small-molecule binders of XIP peptide, primary screen, biochemical, small-molecule microarray, fluorescence 635/667 nm, 0.1 µg/mL protein (AID 1182); conditions: fluorescent protein binding, 635 nm, higher = more signal, called active from +8 up or from −8 down
XIP peptide (Xip251-270) = assay: small-molecule binders of XIP peptide, primary screen, biochemical, small-molecule microarray, fluorescence 635/667 nm, 0.5 µg/mL protein (AID 1183); conditions: small-molecule microarray binding, fluorescence 635 nm; higher = more signal
[12] = Plasmodium falciparum growth inhibition, primary screen, strain 3D7, DAPI fluorescence, 100 nL (AID 1184);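 note: parasites grown inside human red blood cells in medium with human serum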; conditions: P. falciparum 3D7 growth, 3 d, higher = more signal
[13] = target: Homeobox protein Hox-A13 (Mus musculus) (UniProt Q62424); assay: inhibitors of HoxA13-DNA binding, primary screen, biochemical, fluorescence polarization, labeled oligonucleotide (AID 1185); conditions: 15 min, higher = more signal, called active from +8 up or from −8 down
[14] = inhibitors of hydroxyurea-induced Chk1 phosphorylation, primary screen, imaging, HeLa, phospho-Chk1 antibody, percent positive cells (AID 1186); conditions: hydroxyurea-induced phospho-Chk1 immunofluorescence imaging, higher = more signal
[15] = inhibitors of hydroxyurea-induced Chk1 phosphorylation, primary screen, imaging, HeLa, phospho-Chk1 nuclear intensity (AID 1187); conditions: hydroxyurea-induced phospho-Chk1 immunofluorescence imaging, higher = more signal

Chain of E3 ubiquitin-protein ligase XIAP (Homo sapiens) (P98170 whole entry, looked up): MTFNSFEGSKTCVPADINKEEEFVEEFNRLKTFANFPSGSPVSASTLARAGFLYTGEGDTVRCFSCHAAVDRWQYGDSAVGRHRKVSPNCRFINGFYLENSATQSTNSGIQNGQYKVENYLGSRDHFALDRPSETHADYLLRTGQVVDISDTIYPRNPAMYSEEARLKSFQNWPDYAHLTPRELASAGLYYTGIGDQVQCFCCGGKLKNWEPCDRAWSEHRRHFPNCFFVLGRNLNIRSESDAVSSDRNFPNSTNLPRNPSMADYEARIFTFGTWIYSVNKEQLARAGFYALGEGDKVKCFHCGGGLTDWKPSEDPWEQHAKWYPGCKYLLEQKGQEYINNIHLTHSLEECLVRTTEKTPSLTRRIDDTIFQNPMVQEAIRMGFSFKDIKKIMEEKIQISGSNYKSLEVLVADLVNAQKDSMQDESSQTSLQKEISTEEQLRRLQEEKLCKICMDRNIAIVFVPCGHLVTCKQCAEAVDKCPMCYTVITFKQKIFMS
Chain of Dihydroorotate dehydrogenase (quinone), mitochondrial (Plasmodium falciparum (isolate 3D7)) (Q08210 whole entry, looked up): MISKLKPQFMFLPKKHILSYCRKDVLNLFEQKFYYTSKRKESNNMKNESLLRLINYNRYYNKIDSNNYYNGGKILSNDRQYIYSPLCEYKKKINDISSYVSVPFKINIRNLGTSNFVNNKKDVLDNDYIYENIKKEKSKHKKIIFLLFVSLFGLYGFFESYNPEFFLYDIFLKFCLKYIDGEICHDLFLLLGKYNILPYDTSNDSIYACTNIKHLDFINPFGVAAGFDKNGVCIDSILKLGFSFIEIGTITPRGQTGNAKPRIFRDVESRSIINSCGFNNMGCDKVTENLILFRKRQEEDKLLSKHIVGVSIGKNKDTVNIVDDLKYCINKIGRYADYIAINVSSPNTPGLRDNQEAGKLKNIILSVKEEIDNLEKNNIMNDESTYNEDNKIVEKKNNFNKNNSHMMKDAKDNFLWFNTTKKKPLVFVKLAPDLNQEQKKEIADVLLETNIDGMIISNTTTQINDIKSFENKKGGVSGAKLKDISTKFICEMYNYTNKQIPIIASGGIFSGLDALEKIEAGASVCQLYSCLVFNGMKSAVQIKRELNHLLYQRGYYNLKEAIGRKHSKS
Chain of Homeobox protein Hox-A13 (Mus musculus) (Q62424 whole entry, looked up): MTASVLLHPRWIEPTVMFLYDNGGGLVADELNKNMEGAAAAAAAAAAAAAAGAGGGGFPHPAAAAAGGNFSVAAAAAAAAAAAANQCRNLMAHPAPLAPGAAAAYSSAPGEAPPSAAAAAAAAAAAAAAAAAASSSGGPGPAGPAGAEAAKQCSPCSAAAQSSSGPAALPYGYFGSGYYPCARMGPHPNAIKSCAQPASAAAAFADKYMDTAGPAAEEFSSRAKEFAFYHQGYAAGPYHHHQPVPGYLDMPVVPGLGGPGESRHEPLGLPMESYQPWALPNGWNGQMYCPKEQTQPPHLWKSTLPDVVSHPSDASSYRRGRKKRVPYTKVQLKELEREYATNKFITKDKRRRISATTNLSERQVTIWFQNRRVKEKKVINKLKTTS

SMILES | z-score [1] | z-score [2] | z-score [3] | composite z-score [4] | z-score [5] | z-score [6] | z-score [7] | z-score [8] | z-score [9] | composite z-score [10] | composite z-score [11] | composite z-score (XIP peptide (Xip251-270)) | z-score [12] | z-score [13] | z-score [14] | z-score [15]
Cc1ccc(F)cc1S(=O)(=O)N[C@@H]1CCN(Cc2ccc3[nH]ccc3c2)C1 | -1.14 | -2.59 (inactive) | -0.946 (inactive) | -0.203 (inactive) | -0.189 (inactive) | -0.773 (inactive) | -1.37 (inactive) | -4.18 (inactive) | -0.73 | -0.144 | -0.0141 (inactive) | 0.261 | -1.3 | -4.14 (inactive) | 0.29 (inactive) | -0.075 (inactive)
CN1C(=O)C2C(C1=O)C1C=C(c3ccc(CO)cc3)C2C(c2cccs2)N1C (centres undefined) | -0.584 | -1.59 (inactive) | -0.446 (inactive) | -1.46 (inactive) | -2.71 (inactive) | -0.0654 (inactive) | 0.596 (inactive) | 0.346 (inactive) | 0.343 | -0.444 | 0.482 (inactive) | -0.202 | -2.32 | -6.12 (inactive) | -0.89 (inactive) | -0.76 (inactive)
CCCCCCCCCCC(O)C1C=CC2C(=O)N(C)C(=O)C2N1N1CCCCC1 (centres undefined) | -1.36 | 0.447 (inactive) | -1.35 (inactive) | 1.24 (inactive) | 0.944 (inactive) | 1.53 (inactive) | -0.619 (inactive) | -0.373 (inactive) | -1.18 | 0.0264 | 0.0477 (inactive) | 0.0634 | -0.152 | -4.08 (inactive) | 0.552 (inactive) | 0.303 (inactive)
COC(=O)[C@@]1(Cc2ccc(F)cc2)[C@H]2c3cc(C(=O)N4CCCC4)n(CCO)c3C[C@H]2CN1C(=O)c1ccccc1 | -0.31 | 0.894 (inactive) | -1.38 (inactive) | -0.757 (inactive) | -0.278 (inactive) | 0.302 (inactive) | 0.0412 (inactive) | -0.654 (inactive) | -0.908 | -0.16 | -0.33 (inactive) | 0.676 | -1.26 | -5.44 (inactive) | -0.961 (inactive) | -0.836 (inactive)
COC(=O)[C@@]1(Cc2ccccc2)[C@H]2c3cc(C(=O)N4CCCC4)n(Cc4ccc(C(F)(F)F)nc4)c3C[C@H]2CN1C(=O)c1ccccc1 | 0.0826 | 1.18 (inactive) | -0.335 (inactive) | -0.559 (inactive) | -0.374 (inactive) | 0.151 (inactive) | 0.018 (inactive) | -0.815 (inactive) | -0.578 | 0.0558 | -0.0699 (inactive) | 0.723 | -1.11 | -3.13 (inactive) | -0.0659 (inactive) | 0.114 (inactive)
COc1ccc([Si](C)(C)[C@H]2[C@H](CCO)O[C@@]3(C(=O)N(Cc4ccccc4)c4ccc(N(C=O)c5ccccc5)cc43)[C@@H]2C)cc1 | 0.0056 | 1.53 (inactive) | -2.24 (inactive) | -0.363 (inactive) | 2.58 (inactive) | 5.16 (inactive) | 1.28 (inactive) | 0.733 (inactive) | -1.28 | -0.0668 | 0.572 (inactive) | 0.571 | -2.74 | -0.799 (inactive) | 1.75 (inactive) | 1.49 (inactive)
CN1C(=O)[C@]2(CCC(=O)OC(C)(C)C)N=C(c3ccc(OCCCO)cc3)O[C@@H]2c2ccccc21 | 0.476 | 0.997 (inactive) | -1.67 (inactive) | 0.42 (inactive) | -0.441 (inactive) | 1.09 (inactive) | 1.01 (inactive) | 0.679 (inactive) | -1.56 | 0.312 | 0.0974 (inactive) | 0.654 | -1.56 | -5.26 (inactive) | -0.0356 (inactive) | 0.25 (inactive)
CCCCC(O)C1C=CC2C(=O)NC(=O)C2N1Nc1ccccn1 (centres undefined) | -1.32 | 0.932 (inactive) | -1.09 (inactive) | 0.487 (inactive) | 0.695 (inactive) | 0.369 (inactive) | -0.576 (inactive) | -0.529 (inactive) | -1.07 | 0.117 | -0.634 (inactive) | 0.146 | 0.993 | -1.21 (inactive) | 0.846 (inactive) | 0.318 (inactive)
COC(=O)[C@@]1(Cc2ccccc2)[C@@H]2[C@@H](CC(=O)[C@H]2CC(=O)C(=O)N(C)C)CN1C(=O)c1ccccc1 | 0.166 | 1.55 (inactive) | -1.18 (inactive) | 0.823 (inactive) | 0.535 (inactive) | 1.02 (inactive) | -0.49 (inactive) | -0.0021 (inactive) | -0.0757 | 0.0464 | -0.282 (inactive) | -0.0913 | -1.23 | -4.98 (inactive) | 0.273 (inactive) | 0.082 (inactive)
[N-]=[N+]=NCc1ccccc1C[C@]1(C(=O)O)COC(c2ccc(OCCCO)cc2)=N1 | 0.24 | 0.59 (inactive) | -0.591 (inactive) | 1.54 (inactive) | 0.37 (inactive) | -0.163 (inactive) | -0.149 (inactive) | -0.0558 (inactive) | -0.279 | -0.445 | -0.4 (inactive) | 0.264 | 1.24 | -3.85 (inactive) | 0.0203 (inactive) | -0.313 (inactive)
COC(=O)c1c(CC[C@@H](CO)NC(=O)N[C@@H](Cc2ccccc2)Cn2cc(-c3cncn3C)nn2)oc(C(C)=O)c1C(=O)OC | -0.649 | -0.615 (inactive) | 0.448 (inactive) | -2.95 (inactive) | -1.25 (inactive) | -0.688 (inactive) | 0.681 (inactive) | 0.438 (inactive) | -0.332 | 0.14 | 0.606 (inactive) | 0.851 | -2.06 | -4.35 (inactive) | -0.331 (inactive) | -0.0353 (inactive)
CC(c1ccccc1)C(O)C1C=CC2C(=O)N(c3ccccc3)C(=O)C2N1Nc1ccc(C#N)cc1 (centres undefined) | 0.142 | -0.0091 (inactive) | -1.24 (inactive) | -0.0432 (inactive) | 0.695 (inactive) | -0.977 (inactive) | 1.07 (inactive) | 1.83 (inactive) | -0.008 | 0.332 | 0.235 (inactive) | 0.784 | 0.526 | -1.21 (inactive) | -0.325 (inactive) | 0.313 (inactive)
CC(C)c1ccc(NN2C(C(O)C(C)C)C=CC3C(=O)N(c4ccccc4)C(=O)C32)cc1 (centres undefined) | -1.65 | -0.619 (inactive) | -0.331 (inactive) | 0.974 (inactive) | 0.711 (inactive) | 1.57 (inactive) | 0.0582 (inactive) | -0.303 (inactive) | 0.0438 | 0.132 | 1.49 (inactive) | 0.778 | -0.63 | -1.26 (inactive) | -0.172 (inactive) | -0.0386 (inactive)
C#CCN([C@H](/C=C/C1CC1)[C@@H](O)Cc1ccccc1)[C@@H](Cc1ccccc1)C(=O)OC | 1.82 | 0.0363 (inactive) | 1.59 (inactive) | 0.373 (inactive) | -0.319 (inactive) | 0.97 (inactive) | 1.07 (inactive) | 0.968 (inactive) | 0.737 | 0.271 | 0.17 (inactive) | -0.205 | -0.752 | -4.57 (inactive) | -0.587 (inactive) | -0.959 (inactive)
CC1CC/C=C\[C@H]2OC34C=CCN(c5ccc(Cl)cc5)C(=O)[C@H]3N(CCCO)C(=O)[C@]4(C)C2C(=O)O1 (some centres undefined) | -1.08 | 1.44 (inactive) | -0.198 (inactive) | 1.44 (inactive) | -0.897 (inactive) | 0.941 (inactive) | -0.699 (inactive) | -0.801 (inactive) | -0.208 | -0.151 | 0.412 (inactive) | 0.861 | 0.4 | -4.75 (inactive) | -0.226 (inactive) | 0.117 (inactive)
CCOC(=O)C1=C(C(=O)OCC)N(S(=O)(=O)CC[Si](C)(C)C)[C@H](c2ccccc2)CC1 | 0.95 | 1.77 (inactive) | -2.4 (inactive) | -0.493 (inactive) | 0.201 (inactive) | 1.73 (inactive) | -0.203 (inactive) | -0.238 (inactive) | -4.03 | -0.127 | -0.177 (inactive) | 0.201 | -1.81 | -2.79 (inactive) | -0.184 (inactive) | -0.535 (inactive)
COCCOC(=O)N1C(=O)[C@@]2(c3cc(C#CC4(O)CCCCCC4)ccc31)[C@H](C(=O)NC[C@H](O)c1ccccc1)[C@H]1C(=O)O[C@H](c3ccccc3)[C@H](c3ccccc3)N1[C@@H]2c1ccc(O)cc1 | 0.982 | -0.598 (inactive) | 0.483 (inactive) | -0.122 (inactive) | -0.108 (inactive) | 0.759 (inactive) | 0.0468 (inactive) | 0.321 (inactive) | -0.0629 | -0.131 | 0.273 (inactive) | 0.78 | -0.44 | -1.8 (inactive) | 0.302 (inactive) | 0.487 (inactive)
O=c1cccc(-c2ccccc2C(F)(F)F)o1 | -0.719 | -3.23 (inactive) | -0.256 (inactive) | -0.636 (inactive) | 0.698 (inactive) | -0.432 (inactive) | -0.736 (inactive) | -0.275 (inactive) | -0.59 | 0.144 | -0.808 (inactive) | -0.597 | 1.58 | -1.43 (inactive) | -0.968 (inactive) | -1.66 (inactive)
CC=CC(O)C1C=CC2C(=O)N(C)C(=O)C2N1NC(=O)OC(C)(C)C (centres undefined) | -1 | 0.906 (inactive) | -0.524 (inactive) | -0.0735 (inactive) | -0.0625 (inactive) | -0.243 (inactive) | -0.447 (inactive) | -0.504 (inactive) | -0.939 | 0.0621 | -0.3 (inactive) | 0.335 | 0.675 | -1.46 (inactive) | 0.698 (inactive) | -0.0345 (inactive)
